# Screen size: about 39,000 compounds; about 3,300 (8.5%) were called active. The sample as a whole holds a higher share of actives than the screen did.
# System: HepG2
# Experiment: cytotoxicity call (relative viability < 0.9)
# Conditions: 10 µM
row,Structure (SMILES),cytotoxicity call
1,COc1ccc2c3c(n(c2c1)C)[C@@H](CO)N(C[C@]13CCN(CC1)Cc1cccc(c1)F)C(=O)Nc1ccc(cc1)F,inactive
2,C[C@@H]1CCCCO[C@@H](CN(C)Cc2ccccc2)[C@@H](C)CN([C@H](C)CO)C(=O)c2cc(NS(=O)(=O)c3ccc(Cl)cc3)ccc2O1,inactive
3,Cc1c(-c2ccccc2)n(C[C@@H](O)CN)c2ccccc12,active
4,C[C@@H]1CN([C@H](C)CO)C(=O)c2cccc(NC(=O)Nc3ccc4c(c3)OCO4)c2O[C@H]1CN(C)Cc1ccc(C(F)(F)F)cc1,active
5,COC(=O)[C@@H]1CC(=O)N(C(C)C)C1,inactive
6,C[C@H](CO)N1C[C@H](C)[C@@H](CN(C)C(=O)c2ccc3c(c2)OCO3)Oc2ncc(C3=CCCC3)cc2C1=O,inactive
7,COc1ccc(CN(C)C[C@H]2OCCCC[C@@H](C)Oc3ccc(NC(=O)Nc4cccc5ccccc45)cc3C(=O)N([C@H](C)CO)C[C@H]2C)cc1,inactive
8,COc1cc([C@@H]2c3cc4c(cc3[C@@H](O[C@@H]3O[C@@H]5CO[C@@H](C)O[C@H]5[C@H](O)[C@H]3O)[C@@H]3COC(=O)[C@@H]23)OCO4)cc(OC)c1O,inactive
9,C[C@@H]1CN([C@@H](C)CO)C(=O)Cc2cc(NC(=O)NC3CCCCC3)ccc2O[C@H]1CN(C)S(C)(=O)=O,active
10,O=C(N/N=C/[C@H](O)[C@@H](O)[C@H](O)[C@H](O)CO)c1ccccc1O,inactive
11,C[C@@H]1CCCCO[C@@H](CN(C)S(C)(=O)=O)[C@H](C)CN([C@@H](C)CO)C(=O)c2cc(NC(=O)Nc3ccc(C(F)(F)F)cc3)ccc2O1,inactive
12,CC(=O)Oc1ccc(C(c2ccc(OC(C)=O)cc2)c2ccccn2)cc1,inactive
13,CN(C)CCOc1c(Br)cc(/C=C/C(=O)NCCCOc2c(Br)cc(CCN(C)C)cc2Br)cc1Br,active
14,C[C@@H]1CN([C@H](C)CO)C(=O)c2cc(NC(=O)C3CCCCC3)ccc2O[C@@H](C)CCCCO[C@H]1CN(C)C(=O)c1ccncc1,inactive
15,Cc1noc(C)c1NC(=O)N(C)C[C@@H]1Oc2ccc(NS(=O)(=O)c3ccccc3)cc2CC(=O)N([C@H](C)CO)C[C@@H]1C,inactive
16,O=C(C[C@H]1CC[C@H]2[C@@H](COC[C@@H](O)CN2Cc2cc(F)ccc2F)O1)N[C@@H]1CCN(Cc2ccccc2)C1,inactive
17,C[C@H]1CN([C@@H](C)CO)C(=O)c2cc(NS(=O)(=O)c3ccc(Cl)cc3)ccc2O[C@H]1CN(C)Cc1ccc(-c2ccccc2)cc1,inactive
18,C[C@@H]1CN([C@@H](C)CO)C(=O)c2cccc(NC(=O)c3cnccn3)c2O[C@H]1CN(C)CC1CCCCC1,inactive
19,CN(CCN)C1CCCCC1,inactive
20,CCN(CC)CCCC(C)Nc1c2ccc(Cl)cc2nc2ccc(OC)cc12.Cl.Cl (configuration not stated),active
21,C[C@@H]1CCCCO[C@@H](CN(C)CC2CC2)[C@@H](C)CN([C@H](C)CO)C(=O)c2cc(NS(=O)(=O)c3cn(C)cn3)ccc2O1,inactive
22,C[C@H]1CN([C@@H](C)CO)C(=O)c2cccc(NC(=O)C3CCOCC3)c2O[C@H]1CN(C)S(=O)(=O)c1ccccc1,inactive
23,CC(C)(C)[S@](=O)N1Cc2cc(C(=O)NCC(F)(F)F)nc(-c3cccc(-c4cccc(F)c4)c3)c2[C@@H]1CCO,active
24,C[C@@H]1CN([C@H](C)CO)C(=O)c2cccc(NS(=O)(=O)c3ccccc3)c2O[C@@H]1CN(C)Cc1ccc(-c2ccccc2)cc1,active

row,Structure (SMILES),cytotoxicity call
1,COc1ccc(-c2cnc3c(c2)C(=O)N([C@@H](C)CO)C[C@@H](C)[C@@H](CN(C)C(=O)Cc2ccccn2)O3)cc1,inactive
2,O=C(C[C@@H]1CC=CCCC(=O)OC[C@H](Cc2c[nH]c3ccccc23)NC1=O)N[C@@H](CO)Cc1ccccc1,inactive
3,CC(C)(C)c1ccc(-c2nc3ccccc3s2)cc1,inactive
4,C[C@@H]1CCCCO[C@H](CN(C)CC2CC2)[C@H](C)CN([C@@H](C)CO)C(=O)c2cc(NC(=O)Nc3ccc(C(F)(F)F)cc3)ccc2O1,active
5,C[C@@H]1CN([C@@H](C)CO)C(=O)c2cc(NC(=O)Nc3ccc(F)cc3)ccc2O[C@@H](C)CCCCO[C@@H]1CN(C)S(=O)(=O)c1ccc(F)cc1,inactive
6,O=C1N[C@@H](Cc2c[nH]c3ccccc23)COC(=O)[C@@H](Cc2ccc(F)cc2)CC=CC[C@@H]1CC(=O)N(CCO)Cc1ccccc1,active
7,COC(=O)[C@H]1CN(C)CCC1=O,inactive
8,C[C@@H]1CN([C@@H](C)CO)C(=O)c2cc(NS(=O)(=O)c3cccs3)ccc2O[C@@H](C)CCCCO[C@H]1CN(C)Cc1ccccc1,active
9,COc1ccc(OC)c(S(=O)(=O)N2[C@@H]3CC[C@@H](C3)[C@H]2c2nc3cccc(OCc4ccc(F)cc4)c3[nH]2)c1,inactive
10,O=C(CCCCCNC(=O)OCc1ccc(CO[C@H]2C[C@@H](c3ccc(C(F)(F)F)cc3)C=C(C(=O)N3CCN(Cc4ccc5c(c4)OCO5)CC3)O2)cc1)NO,inactive
11,COc1ccc(-n2cc(C(=O)NO)nn2)cc1,active
12,C[C@@H]1CN([C@@H](C)CO)C(=O)Cc2cc(NC(=O)CCN3CCOCC3)ccc2O[C@@H]1CN(C)S(=O)(=O)c1ccccc1,inactive
13,C[C@H]1CN([C@@H](C)CO)C(=O)Cc2cc(NC(=O)Nc3cccc4ccccc34)ccc2O[C@H]1CN(C)Cc1ccccc1,inactive
14,C[C@@H]1CN([C@@H](C)CO)C(=O)Cc2cc(NC(=O)Cc3ccccc3)ccc2O[C@H]1CN(C)C(=O)Nc1ccc(C(F)(F)F)cc1,inactive
15,C[C@@H]1CN([C@H](C)CN(C)C)C(=O)c2cc(NC(=O)Cc3cn(C)c4ccccc34)ccc2O[C@H]1CN(C)S(=O)(=O)c1ccc(Cl)cc1,active
16,Cl.O=C(Nc1ccccc1)OCC(CN1CCCCC1)OC(=O)Nc1ccccc1 (configuration not stated),active
17,C[C@@H]1CN([C@@H](C)CO)C(=O)c2cc(NS(=O)(=O)c3ccc(F)cc3)ccc2O[C@H]1CN(C)Cc1ccc(Oc2ccccc2)cc1,inactive
18,C[C@@H]1CN([C@@H](C)CO)C(=O)c2cc(NC(=O)Nc3ccc(F)cc3)ccc2O[C@@H](C)CCCCO[C@H]1CN(C)Cc1ccc(C(=O)O)cc1,inactive
19,CC(=O)N(C)C[C@H]1Oc2cc(C#CCN(C)C)ccc2S(=O)(=O)N([C@@H](C)CO)C[C@@H]1C,inactive
20,Nc1ccc(Cl)nn1,inactive
21,Cc1ccc(S(=O)(=O)N(C)C[C@@H]2Oc3ccc(NC(=O)Nc4cccc5ccccc45)cc3CC(=O)N([C@H](C)CO)C[C@@H]2C)cc1,active
22,C[C@@H]1CCCCO[C@@H](CN(C)S(=O)(=O)c2ccc(Cl)cc2)[C@@H](C)CN([C@H](C)CO)C(=O)c2cc(NC(=O)CCCCCC(=O)Nc3ccccc3N)ccc2O1,inactive
23,C[C@H]1CN([C@@H](C)CO)C(=O)c2cccc(NC(=O)Nc3ccc(C(F)(F)F)cc3)c2O[C@H]1CN(C)Cc1ccc(Cl)c(Cl)c1,inactive
24,C[C@@H]1CCCCO[C@H](CN(C)Cc2ccccc2)[C@H](C)CN([C@H](C)CO)C(=O)c2cc(NS(=O)(=O)c3ccc(Cl)cc3)ccc2O1,active

row,Structure (SMILES),cytotoxicity call
1,C[C@@H]1CN([C@H](C)CO)C(=O)c2c(c3ccccc3n2C)-c2ccccc2CO[C@H]1CN(C)C(=O)[C@H](C)c1ccccc1,inactive
2,Cn1c(=O)c2c(nc(N3CCCCC3)n2CCN)n(C)c1=O,inactive
3,C[C@@H]1CCCCO[C@@H](CN(C)Cc2ccc3c(c2)OCO3)[C@@H](C)CN([C@H](C)CO)C(=O)c2cc(NC(=O)Nc3ccc(F)cc3)ccc2O1,inactive
4,C[C@@H]1CN([C@H](C)CO)C(=O)Cc2cc(NC(=O)Nc3cccc4ccccc34)ccc2O[C@@H]1CN(C)Cc1ccc(C(=O)Nc2ccccc2N)cc1,inactive
5,CCC(=O)N[C@@H]1C=C[C@H](CC(=O)OC)O[C@@H]1CO,inactive
6,C[C@@H]1CN([C@H](C)CO)C(=O)c2cccc(NS(=O)(=O)c3ccc(F)cc3)c2O[C@H]1CN(C)S(=O)(=O)c1ccccc1,inactive
7,C[C@@H]1CCCCO[C@H](CN(C)Cc2ccc(C(F)(F)F)cc2)[C@@H](C)CN([C@H](C)CO)C(=O)c2cc(NS(=O)(=O)c3cccs3)ccc2O1,inactive
8,C[C@H](CO)N1C[C@H](C)[C@H](CN(C)C(=O)Cc2ccccc2)OCCCC[C@H](C)Oc2ccc(NC(=O)CCC(F)(F)F)cc2C1=O,inactive
9,CN(C)CCC(c1ccc(Br)cc1)c1ccccn1.O=C(O)C=CC(=O)O (configuration not stated),active
10,C[C@@H]1CN([C@@H](C)CO)C(=O)Cc2cc(NC(=O)Cn3cnnn3)ccc2O[C@H]1CN(C)S(=O)(=O)c1ccccc1,inactive
11,Cc1ccc(S(=O)(=O)N(C)C[C@@H]2Oc3ccc(NC(=O)Cn4cnnn4)cc3C(=O)N([C@H](C)CO)C[C@@H]2C)cc1,inactive
12,O=C(C[C@H]1C=C[C@@H](NS(=O)(=O)c2ccc(F)cc2)[C@@H](CO)O1)NCc1ccc(Cl)c(Cl)c1,inactive
13,C[C@@H]1CN([C@@H](C)CO)C(=O)c2cc(-c3cccnc3)cnc2O[C@H]1CN(C)C(=O)Nc1ccc2c(c1)OCO2,inactive
14,COc1ccc2c(c1OC)C(=O)OC2C1c2c(cc3c(c2OC)OCO3)CCN1C.Cl (configuration not stated),active
15,Cc1ccc(S(=O)(=O)N(C)C[C@H]2Oc3ccc(NC(=O)NC(C)C)cc3CC(=O)N([C@@H](C)CO)C[C@H]2C)cc1,inactive
16,COc1ccc(S(=O)(=O)N2C[C@@H](O)COC[C@H]3O[C@@H](CC(=O)N[C@@H]4CCN(Cc5ccccc5)C4)CC[C@@H]32)cc1,inactive
17,COc1ccc(NC(=O)Nc2cccc3c2O[C@H](CN(C)Cc2ccc(C(F)(F)F)cc2)[C@H](C)CN([C@@H](C)CO)C3=O)cc1,inactive
18,N=C(CN1CCCCC1)NO,inactive
19,O=C(C[C@@H]1CC[C@@H]2[C@H](COC[C@@H](O)CN2C(=O)c2ccccc2)O1)NCCCN1CCOCC1,inactive
20,COc1ccc(S(=O)(=O)N(C)C[C@@H]2Oc3ccc(NS(=O)(=O)c4c(C)noc4C)cc3C(=O)N([C@@H](C)CO)C[C@H]2C)cc1,inactive
21,COc1cccc(S(=O)(=O)N(C)C[C@@H]2Oc3ncc(-c4cccc(C(=O)N(C)C)c4)cc3C(=O)N([C@@H](C)CO)C[C@H]2C)c1,inactive
22,C[C@@H]1CCCCO[C@H](CN(C)Cc2ccc3c(c2)OCO3)[C@H](C)CN([C@@H](C)CO)C(=O)c2cc(NC(=O)Nc3ccccc3)ccc2O1,inactive
23,O=C(O)c1csc2ccccc12,inactive

# — the antibiotic and cytotoxicity screens of Wong et al. (2023)
